Screening results from PubChem.
The list is not random: actives were taken first. Their share in the collection is about 2.3%.
HTT aggregate = reduces HttQ103-GFP aggregates in PC12 cells | PC12 HttQ103-GFP aggregates, Acumen cytometry, 40 h | Potency, µM (top dose mostly 46.1 µM), for inactives: at the highest dose activity change, negative = inhibition, usual class: inhibitors | 220,000 tested, 1.1% active | AID 1688; also: potency is read from the fitted curve at half-maximal effect; % is scaled to controls: 0 for no effect and ±100 for the full control effect; nearly all actives have a fitted effect of over 60% in size
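Read-out: GFP aggregate count by laser scanning cytometer (488 nm excitation, 500-530 nm emission, 1–25 µm objects >6 SD above background). Cells: PC12, inducible HTTex1-Q103-GFP, 100 nM tebufenozide; compounds titrated.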
Coupling enz = counter-screen for Giardia aldolase inhibitors: coupling enzyme system; coupling enzyme system counterscreen, AmpLite Red fluorescence; activity change, negative = inhibition, % at 58.2 µM, hits read low; 290,000 tested, 0.67% active; AID 2472; in the data active = activity change below about -30%; also: % is scaled to controls: 0 for no effect and ±100 for the full control effect
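Final compound at 57.5 uM, incubated 10 min at RT with coupling enzyme reagent (glyceraldehyde-3-phosphate), then 20 min with substrate and AmpLite Red detection. Fluorescence read at 525/598 nm; tests interference with the coupling assay, not aldolase inhibition.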
HTT cytoprotect = Huntington cell model cytoprotection by ATP luminescence. 230,000 tested, 0.14% active. Potency, µM (titrated, usually from 56.4 µM), inactives show cytoprotection (ATP increase), actives largely listed as activators. PC12 HTT-Q103 induced, cytoprotection, ATP luminescence, 40 h; also: potency is read from the fitted curve at half-maximal effect; % of control where 0% means no effect; nearly all actives have a fitted effect of over 45% in size
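ATP quantification (ATPlite) reports survival of PC12 cells in which tebufenozide, 100 nM final, switches on Htt exon 1 with 103 glutamines linked to GFP; compounds are titrated.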
JMJD2E inh = JMJD2E (human) inhibition. JMJD2E catalytic domain, FDH-coupled NADH fluorescence (FDH is formaldehyde dehydrogenase). Potency, µM (titrated, usually from 57.1 µM), inactives show at the highest dose activity change, negative = inhibition, most hits filed as inhibitors. 230,000 tested, 1.6% active; active = well fitted inhibition curve with a large enough effect, not every such curve was filed as active; inconclusive = small, poorly fitted or top-dose-only effect, or another doubt; inactive = no such curve, though single readings can be large or run the other way;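 also: potency is read from the fitted curve at half-maximal effect; 0% = wells with enzyme and -100% = buffer wells without enzyme; nearly all actives have a fitted effect of over 50% in size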
RGS12 GoLoco inh-1 = RGS12 GoLoco-Gai1 interaction inhibition; P63096; Gai1:RGS12 GoLoco peptide FP, rhodamine, 10 min; Potency, µM (top dose mostly 61.6 µM), for the others: top-dose activity, negative = inhibition, hits mostly inhibitors; 230,000 tested, 0.44% active; AID 880; active = well fitted inhibition curve with a large enough effect, not every such curve was filed as active; inactive = no such curve, though single readings can be large or run the other way; also: potency is read from the fitted curve at half-maximal effect; % is scaled to controls: 0 for no effect and ±100 for the full control effect; nearly all actives have a fitted effect of over 30% in size
VDR inh = vitamin D3 receptor (human) inhibition; Potency, µM, for the others: max response, negative = inhibition, hits mostly inhibitors; P11473; VDR-SRC2-3 peptide fluorescence polarization, 2 h; 400,000 tested, 0.93% active; also: potency is read from the fitted curve at half-maximal effect; % is scaled to controls: 0 for no effect and ±100 for the full control effect
Target sequence (P11473 whole entry, looked up): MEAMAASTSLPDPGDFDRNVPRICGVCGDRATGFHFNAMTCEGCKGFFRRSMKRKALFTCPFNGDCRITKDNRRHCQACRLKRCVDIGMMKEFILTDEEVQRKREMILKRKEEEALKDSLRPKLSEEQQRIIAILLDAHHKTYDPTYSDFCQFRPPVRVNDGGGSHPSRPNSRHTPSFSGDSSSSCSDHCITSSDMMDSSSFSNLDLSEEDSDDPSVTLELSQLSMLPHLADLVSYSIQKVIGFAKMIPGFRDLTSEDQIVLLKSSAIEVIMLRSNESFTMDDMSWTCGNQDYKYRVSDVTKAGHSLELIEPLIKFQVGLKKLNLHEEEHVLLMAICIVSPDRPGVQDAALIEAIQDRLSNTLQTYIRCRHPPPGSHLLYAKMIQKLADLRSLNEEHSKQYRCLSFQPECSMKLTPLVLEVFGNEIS
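VDR–SRC2-3 interaction, FP format. Cmpds 23 nl via pintool, brief spin, 2 h ambient incubation.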
RGS12 GoLoco inh-2 = confirmation of human RGS12 GoLoco motif inhibitors. shares compounds with RGS12 GoLoco inh-1. Gai1/rhodamine-RGS12 GoLoco peptide fluorescence polarization. Potency, µM (doses to about 57.1 µM), for the others: at the highest dose activity, negative = inhibition, usual class: inhibitors. 110 tested, 50% active
Numbers without * were called inactive; ? = inconclusive; . = no result given; ! = not confirmed by another sample; [ ] = remark or other dose. Unless noted, calls follow the shape of the dose curve; as a rule, active = well fitted curve in the direction sought with a large enough effect; inconclusive = small, poorly fitted or top-dose-only effect, or another doubt; inactive = no such curve, though single readings can be large; an effect the other way counts as inactive or inconclusive.

SMILES	HTT aggregate	Coupling enz	HTT cytoprotect	JMJD2E inh	RGS12 GoLoco inh-1	VDR inh	RGS12 GoLoco inh-2
CCN(CCCNC(=O)c1cc(Nc2ccc(OC)cc2OC)nc2ccccc12)c1cccc(C)c1	.	.	.	.	.	-13%	.
O=C1c2cccc3c([N+](=O)[O-])ccc(c23)C(=O)N1c1ccccn1	24%	.	10%	1%	28µM*	-15%	-5%
O=C1c2ccc3c4c(ccc(c24)C(=O)N1CCCCO)C(=O)N(CCCCO)C3=O	5µM*	-40*	-233%	?	25µM*	-13%	11µM*
Cn1nnnc1SCC(=O)N1CCN(c2ccc(Cl)cc2)CC1	-13%	0	-11%[0.074 µM]	0%	-37%	-19%	14µM*
CS(=O)(=O)N(CC(=O)O)Cc1ccccc1	.	.	8%[10 µM]	.	-4%[14.2 µM]	.	.
CCOc1ccc(N(CC(=O)N/N=C/c2ccc(OC(C)C)cc2)S(C)(=O)=O)cc1	21%	-3	34%[10 µM]	2%	10µM*	12%	5%[0.0121 µM]
O=C1c2cccc3c(O)ccc(c23)C(=O)N1Cc1ccccc1	10µM*	9	-34%	-1%	11µM*	9%	11µM*
COc1cc(OC)c(C2CC(=O)N3CN(c4ccc(C)cc4)CSC3=C2C#N)cc1OC (stereo unspecified)	10%	-31*	-34%[0.074 µM]	?	8.9µM*	45µM*	?
Cc1cc(C)c2c(=O)n(CC(=O)Nc3ccc(Cl)cc3)sc2n1	-31%[9.22 µM]	6	-7%[10 µM]	28µM*	25µM*	40µM*	?
CCOCc1cnc(C)nc1NCC(=O)c1c(C)n(C)c2ccc(OC)cc12	-14%	-5	-8%[10 µM]	-12%	5µM*	-2%	25µM*
Cn1c(=O)c2c(nc(NCc3ccco3)n2C)n(C)c1=O	-8%	-1	6%	0%	3%	5%	.
Cc1cc2nc3c(=O)n(C4CCCCC4)c(=O)[nH]c3nc2cc1N	-2%	2	-10%[10 µM]	0%	-28%	?	?
CCOc1ccc(NC(=O)C2CC(=O)N(c3ccc(C(C)C)cc3)C2)cc1 (stereo unspecified)	.	.	.	.	.	-13%	.
Cc1ccc(NC(=O)CNC(c2ccccc2)c2ccccc2)c(F)c1	6%	-3	10%[10 µM]	-12%	-16%	-5%	.
O=C(O)/C=C\c1cnc[nH]1	.	.	-6%[1.9 µM]	.	.	.	.
N[C@H](CS)C(=O)O	.	.	-2%	.	4%	?	.
Cc1cc(C)c2c(=O)n(CC(=O)Nc3cccc(F)c3)sc2n1	22%[9.22 µM]	2	20%[10 µM]	?	32µM*	14µM*	32µM*
CC(=O)Nc1cc(C)ns1	.	.	.	.	.	-14%	.
CCOC(=O)c1cnc(NCc2ccc(OC)cc2OC)c2ccccc12	.	.	.	.	.	0%	.
Cc1ccc(NC(=O)Cn2sc3nc(C)cc(C)c3c2=O)c(Cl)c1	4%[9.22 µM]	1	18%[10 µM]	?	18µM*	?	11µM*
C(=Cc1cccnc1)c1ccncc1	.	.	.	.	.	16%	.
O=C(COc1ccc(Cl)cc1)N1CCN(Cc2ccc3c(c2)OCO3)CC1	30%	1	-2%	-1%	22µM*!	-13%	9%[0.0121 µM]
COc1cc(/C=C(/C#N)c2nc3ccccc3[nH]2)ccc1OCc1ccc(C(=O)O)o1	1%	.	-23%	5%	85%	-5%	.
CCCC[C@H]1C2=C3[C@@H](CC(C(=O)OC)=C[C@@H](C(=O)OC)[C@H]3C(C)(C)C2=O)n2c(=O)n(C)c(=O)n21	.	0	.	.	.	-22%	.
C=CCSc1nc2c(N)ncnc2n1[C@@H]1O[C@H](CO)[C@@H](O)[C@@H]1O	.	.	-6%[10 µM]	.	0%[14.2 µM]	.	.
O=C1NC(c2ccc(Br)cc2)Nc2sc3c(c21)CCC3 (stereo unspecified)	11%	-4	-4%	-23%	21%	-8%	.
